From PubChem
HIV RNase H inh – blocks HIV-1 RNase H cleavage of RNA/DNA duplex; actives 1.9% (n = 65,000); inhibition, % at 10 µM; RT-RNase H RNA/DNA duplex cleavage, fluorescence; P04585; in the data active = inhibition above about 50%
RmlC RmlD mix – mixture blocks RmlC and RmlD coupled enzyme activity | AID 1532 | actives 0.39% (n = 110,000) | inhibition, % at 5.5 µM | RmlC/RmlD coupled enzyme inhibition, 384-well mixture HTS; in the data active = inhibition above about 30%, passing the limit was not always enough
RmlCD fluor art – shows fluorescent artifact in RmlC/RmlD assay, dose-response counter-screen; calls only; actives 96% (n = 360); RmlC/RmlD assay fluorescence artifact counter-screen; shares compounds with RmlC RmlD mix; AID 1696; call rule not given here;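 note: compound alone with no enzyme and no substrates present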
Numbers stand for hits; i = inactive; ? = inconclusive; nt = no result shown; + = active, no number. Shown is part of a subset that was picked to be rich in hits.

SMILES	HIV RNase H inh	RmlC RmlD mix	RmlCD fluor art
Cn1c(C(=O)N2CCc3ccccc3C2)cc2c(=O)n3ccccc3nc21	i	103	+
Nc1c(C(=O)NCCN2CCOCC2)c2nc3ccccc3nc2n1Cc1ccco1	i	37	+
Cc1cccc(N2CCN(C(=O)Cc3c(C(=O)O)[nH]c4ccc(Cl)cc34)CC2)c1C	i	i	nt
COc1ccccc1-c1c(C)oc2c(CN3CCN(C)CC3)c(O)ccc2c1=O	i	43	+
Cc1csc(NC(=O)CSc2nnc(-c3ccoc3C)n2Cc2ccco2)n1	i	i	nt
COCOc1ccc(/C=C/C(=O)c2c(O)cc(OCOC)cc2OCOC)cc1	nt	i	nt
CCc1nnc(SCc2ccc([N+](=O)[O-])cc2)nc1CC	nt	i	nt
CN1CCN(c2ccccc2NC(=O)COc2ccc(Br)cc2)CC1	nt	i	nt
CCOc1cc(-c2nc3c(C)cccn3c2NCC2CCCO2)ccc1O (configuration not stated)	i	44	+
COc1ccc(-c2cn3ccccc3n2)cc1OC	i	i	nt
CCc1nnc(NC(=O)CSc2nc3c(cc2C#N)CCC3)s1	i	56	+
CCOC(=O)CC(=O)CSc1nc(-c2cccnc2)cc(C)c1C#N	i	i	nt
O=C(Nc1nnc(CC(=O)N2CCOCC2)s1)c1cccs1	i	i	nt
COc1cccc(Nc2ncccc2C(=O)Nc2ccccc2)c1	nt	i	nt
COc1ccc(C(c2nnnn2C2CCCC2)N2CCc3ccccc3C2)cc1OC (configuration not stated)	i	i	nt
COc1ccc2cc3cc(C(=O)NC(C)C)oc3nc2c1	nt	96	+
C=CCn1c(SCCN2CCOCC2)nc2c1c(=O)[nH]c(=O)n2C	i	i	nt
N#Cc1ccccc1NC(=O)Nc1cccc(Cl)c1	i	44	+
O=C(O)c1cc2c(s1)-c1ccccc1OC2	i	?	nt
c1csc(-c2nn3c(C4CCCCC4)nnc3s2)c1	i	nt	nt
CS(=O)(=O)N1CCN(c2nc(-c3ccccc3)cs2)CC1	i	i	nt
CCc1nnc(NC(=O)C2c3ccccc3Oc3ccccc32)s1	nt	i	nt
CN1CCN(Cc2c(O)ccc3c(-c4ccccc4)cc(=O)oc23)CC1	i	i	nt
Cc1ccc(C(=O)CSc2nnnn2C(C)C)c(C)c1	nt	i	nt
COc1ccc(-c2nc(C#N)c(N3CCC(C(N)=O)CC3)o2)cc1	nt	50	+
SMILES	HIV RNase H inh	RmlC RmlD mix	RmlCD fluor art
CCCc1cc(Nc2ccccc2OCC)n2ncnc2n1	nt	i	nt
O=C(Nc1cccnc1)c1coc(=O)c2ccccc12	i	61	+
COC(=O)C1=C(C(=O)OC)[C@@H]2N(Cc3ccccc3)c3ccccc3[C@@]23C[C@@H](CO)N(C(=O)NC2CCCC2)C3=N1	nt	i	nt
CS(=O)(=O)N(CCc1ccccc1)CC(=O)N1CCN(c2ccc(F)cc2)CC1	nt	i	nt
CCOC(=O)N1CCN(C(=O)c2ccc3nc4ccc(Cl)cc4c(=O)n3c2)CC1	i	48	+
CN1CCN(Cc2c(O)ccc3occ(C(=O)c4ccccc4)c23)CC1	i	i	nt
O=C(O)c1cc2c(ccc3ccccc32)oc1=O	nt	82	+
COCCNC(=O)c1c(N)n(Cc2ccco2)c2nc3ccccc3nc12	nt	i	nt
C=CCOC(=O)C1=C[C@@H](c2cn(C(C)=O)c3ccccc23)C[C@@H](OCc2ccc(CO)cc2)O1	nt	i	nt
Cc1ccc(-c2csc(N(C)C(=O)c3c(C)nn(-c4ccccc4)c3Cl)n2)cc1	nt	i	nt
NC(=O)NC1NC(=O)NC1=O (configuration not stated)	nt	i	nt
CNC(=O)COC(=O)c1cc(-c2ccco2)nc2ccccc12	nt	nt	+
CCOC(=O)CSc1nc(C)cc(C)n1	nt	i	nt
CC(=O)Nc1nc2nc(-c3ccccc3)cc(-c3ccccc3)n2n1	nt	i	nt
Cc1ccc(C)c2c3c([nH]c12)-c1nonc1CC3	nt	i	nt
O=C(c1ccccc1)c1ccccc1C(=O)N1CCOCC1	i	i	nt
COc1ccc(-c2nnc(N(C)C(=O)c3ccno3)s2)cc1	nt	i	nt
O=C(OC1C[C@@H]2CC3C[C@H](C1)N2CC3=O)c1c[nH]c2ccccc12 (some centres not stated)	nt	i	nt
O=C([C@H](Cc1ccc(O)cc1)n1cc(CCO)nn1)N1CCNCC1	nt	i	nt
O=C(CC1C(=O)N(c2ccccc2)C(=O)N1C1CCCCC1)Nc1ccccc1 (configuration not stated)	nt	i	nt
CCC(C)NC(=O)c1ccc(CS(=O)(=O)Cc2ccc(Cl)cc2)o1 (configuration not stated)	nt	i	nt
O=C(c1ccc(CNS(=O)(=O)c2ccccc2)cc1)N1CCN(Cc2ccccc2)CC1	nt	i	nt
CC(=O)c1ccc(C(=O)Nc2nnc(-c3ccc(Cl)cc3)o2)cc1	i	i	nt
CCc1ccc(NCc2cc3c(C)nn(-c4ccccc4)c3[nH]c2=O)cc1	nt	i	nt
COc1ccc2c(c1)c1ncn(CCCN3CCOCC3)c(=O)c1n2C	nt	106	+
SMILES	HIV RNase H inh	RmlC RmlD mix	RmlCD fluor art
CC(=O)Oc1ccc2c(C)cc(=O)oc2c1	nt	+	+
COc1ccc2cc(C(=O)NCc3ccco3)c(=O)oc2c1	i	i	nt
Cc1ccc2nc(NC(=O)c3cccc(-c4cc5ccccc5oc4=O)c3)sc2c1	nt	41	+
CN(C(=O)c1ccccn1)c1nnc(-c2ccncc2)s1	i	nt	nt
O=C(NCc1ccco1)c1cc2ccc(O)cc2oc1=O	i	86	+
COc1ccc(-c2ccnc3c(C#N)cnn23)cc1	nt	nt	+
O/N=C/c1cc(Cl)ccc1OCc1cccc2ccccc12	nt	i	nt
CC1CCCC(C)N1C(=O)CSc1nnc(COc2ccccc2)n1-c1ccccc1 (configuration not stated)	nt	i	nt
CC1(c2nnc(-c3ccc(F)cc3)o2)CC(c2ccccc2)=NO1 (configuration not stated)	nt	i	nt
CS(=O)(=O)n1nc(-c2ccc(Cl)cc2)nc1SCc1ccccc1	nt	i	nt
CCOc1cc(NC(=O)c2ccco2)c(OCC)cc1NC(=O)c1cc(OC)c(OC)c(OC)c1	i	+	+
